Here are results for 7 sequences from paper PMC7862700, “An all-to-all approach to the identification of sequence-specific readers for epigenetic DNA modifications on cytosine”.

What all share (assay): DAPPL (digital affinity profiling via proximity ligation, sequencing); 10 mM Tris-HCl pH 7.5, 50 mM NaCl, 1 mM DTT, 4% glycerol, room temperature, 30 min; GST-TFs on glutathione beads, 16-mer random dsDNA library, 0.1% formaldehyde crosslink after washing; high values mean tight binding
Settings in all cases: protein: recombinant; tags: N-terminal GST; dsDNA, one strand shown

The target in one assay is T1, FLI1 (Homo sapiens, UniProt Q01543 1-452).
T1 sequence: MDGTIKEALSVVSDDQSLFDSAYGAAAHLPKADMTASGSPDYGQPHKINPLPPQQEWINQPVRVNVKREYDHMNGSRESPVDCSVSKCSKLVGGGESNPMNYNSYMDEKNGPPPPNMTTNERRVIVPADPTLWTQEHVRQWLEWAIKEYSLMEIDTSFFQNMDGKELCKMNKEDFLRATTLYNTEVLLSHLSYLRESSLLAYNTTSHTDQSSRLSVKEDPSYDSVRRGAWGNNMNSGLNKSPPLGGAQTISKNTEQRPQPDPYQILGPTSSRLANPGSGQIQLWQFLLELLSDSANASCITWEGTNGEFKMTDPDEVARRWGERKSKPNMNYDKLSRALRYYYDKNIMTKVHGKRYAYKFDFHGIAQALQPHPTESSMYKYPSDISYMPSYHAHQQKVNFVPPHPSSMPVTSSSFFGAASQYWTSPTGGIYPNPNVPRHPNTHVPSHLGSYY
The method, boiled down:
(§1)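 Pools of DNA-barcoded human transcription factors, expressed in yeast as GST fusions on glutathione beads and combined with a tag-only sample, were incubated with 200 nmole of a 16-mer random double-stranded DNA library. Incubation took 30 min at room temperature in Tris/NaCl/DTT/glycerol buffer and was followed by washing, 0.1% formaldehyde crosslinking, proximity ligation (BsaI/T4 ligase, 1 h, 37 °C), PCR amplification and sequencing on an Illumina NextSeq500. Binding signal is the ratio of a hexamer's read frequency for a factor to its frequency for the tag-only sample.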

In the next assay the target is T2, ELK1 (Homo sapiens, UniProt P19419 1-428).
T2 sequence: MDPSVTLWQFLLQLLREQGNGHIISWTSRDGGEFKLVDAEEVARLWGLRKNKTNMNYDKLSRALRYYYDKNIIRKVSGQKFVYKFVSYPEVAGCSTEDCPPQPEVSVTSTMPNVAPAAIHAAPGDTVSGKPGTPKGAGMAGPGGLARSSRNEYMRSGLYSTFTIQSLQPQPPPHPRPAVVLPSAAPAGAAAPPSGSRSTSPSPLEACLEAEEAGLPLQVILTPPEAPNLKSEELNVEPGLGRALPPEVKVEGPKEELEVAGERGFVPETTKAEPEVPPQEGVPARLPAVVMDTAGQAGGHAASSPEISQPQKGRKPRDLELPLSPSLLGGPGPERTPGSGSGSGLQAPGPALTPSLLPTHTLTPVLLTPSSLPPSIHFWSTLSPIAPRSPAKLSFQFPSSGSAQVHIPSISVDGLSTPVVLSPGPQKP
The method in brief:
as §1

The target of the next assay is T3, GABPA (Homo sapiens, UniProt Q06546 1-454).
T3 sequence: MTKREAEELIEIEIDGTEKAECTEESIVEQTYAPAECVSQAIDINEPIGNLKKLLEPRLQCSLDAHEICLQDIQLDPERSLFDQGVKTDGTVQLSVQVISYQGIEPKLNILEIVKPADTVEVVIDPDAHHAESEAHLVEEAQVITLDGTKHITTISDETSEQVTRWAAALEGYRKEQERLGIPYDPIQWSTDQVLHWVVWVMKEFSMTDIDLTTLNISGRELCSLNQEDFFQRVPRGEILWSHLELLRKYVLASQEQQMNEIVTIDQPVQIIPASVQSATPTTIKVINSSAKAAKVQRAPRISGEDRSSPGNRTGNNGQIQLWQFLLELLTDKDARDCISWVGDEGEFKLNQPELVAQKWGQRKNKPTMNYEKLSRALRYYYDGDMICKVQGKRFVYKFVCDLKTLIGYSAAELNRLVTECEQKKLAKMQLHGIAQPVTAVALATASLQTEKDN
The method in brief:
as §1

Another assay deals with T4, ERG (Homo sapiens, UniProt P11308 1-479).
T4 sequence: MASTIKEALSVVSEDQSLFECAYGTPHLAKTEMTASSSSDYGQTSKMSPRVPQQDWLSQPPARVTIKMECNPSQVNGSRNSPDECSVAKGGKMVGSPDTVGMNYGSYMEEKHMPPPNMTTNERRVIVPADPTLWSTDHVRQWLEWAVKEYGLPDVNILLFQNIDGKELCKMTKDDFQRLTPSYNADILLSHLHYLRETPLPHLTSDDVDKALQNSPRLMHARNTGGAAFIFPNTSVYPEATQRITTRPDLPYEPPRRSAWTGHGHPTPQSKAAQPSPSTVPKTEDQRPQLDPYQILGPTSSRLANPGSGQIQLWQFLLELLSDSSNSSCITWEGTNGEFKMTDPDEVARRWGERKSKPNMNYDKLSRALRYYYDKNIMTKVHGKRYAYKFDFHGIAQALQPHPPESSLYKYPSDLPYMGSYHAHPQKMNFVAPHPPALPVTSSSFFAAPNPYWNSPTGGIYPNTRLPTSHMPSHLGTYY
The method, boiled down: as §1

The target in a further assay is ELF1 (Homo sapiens, UniProt P32519 1-619). The method, boiled down:
as §1

For another assay, the target named is T5, EHF (Homo sapiens, UniProt Q9NZC4 1-300).
T5 sequence: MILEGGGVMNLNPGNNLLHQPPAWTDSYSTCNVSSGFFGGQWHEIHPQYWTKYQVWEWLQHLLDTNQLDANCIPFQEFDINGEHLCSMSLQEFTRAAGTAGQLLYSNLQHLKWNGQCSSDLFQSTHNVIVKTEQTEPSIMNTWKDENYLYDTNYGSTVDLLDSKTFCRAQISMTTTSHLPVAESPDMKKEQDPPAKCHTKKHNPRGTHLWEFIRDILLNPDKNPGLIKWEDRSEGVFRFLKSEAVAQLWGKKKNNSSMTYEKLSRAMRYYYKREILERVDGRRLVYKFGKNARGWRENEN
The method in brief: as §1

The target in another assay is SPI1 (Homo sapiens, UniProt P17947 1-270). The method in brief:
as §1

Another assay deals with SPIB (Homo sapiens, UniProt Q01892 1-262). The method, boiled down:
as §1

The next assay addresses T6, ELK3 (Homo sapiens, UniProt P41970 1-407).
T6 sequence: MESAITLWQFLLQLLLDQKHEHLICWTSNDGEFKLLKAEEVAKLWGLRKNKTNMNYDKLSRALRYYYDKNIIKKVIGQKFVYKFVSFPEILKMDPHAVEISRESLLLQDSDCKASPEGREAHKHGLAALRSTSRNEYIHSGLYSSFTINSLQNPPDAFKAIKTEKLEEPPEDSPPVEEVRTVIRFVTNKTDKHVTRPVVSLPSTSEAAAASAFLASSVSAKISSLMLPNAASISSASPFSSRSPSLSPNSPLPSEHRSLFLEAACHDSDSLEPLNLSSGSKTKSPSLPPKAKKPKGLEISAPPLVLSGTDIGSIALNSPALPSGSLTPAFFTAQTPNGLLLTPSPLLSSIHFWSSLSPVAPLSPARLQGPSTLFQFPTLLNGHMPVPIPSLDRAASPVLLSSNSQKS
The method in brief:
as §1

Chain of ELF1 (P32519 whole entry): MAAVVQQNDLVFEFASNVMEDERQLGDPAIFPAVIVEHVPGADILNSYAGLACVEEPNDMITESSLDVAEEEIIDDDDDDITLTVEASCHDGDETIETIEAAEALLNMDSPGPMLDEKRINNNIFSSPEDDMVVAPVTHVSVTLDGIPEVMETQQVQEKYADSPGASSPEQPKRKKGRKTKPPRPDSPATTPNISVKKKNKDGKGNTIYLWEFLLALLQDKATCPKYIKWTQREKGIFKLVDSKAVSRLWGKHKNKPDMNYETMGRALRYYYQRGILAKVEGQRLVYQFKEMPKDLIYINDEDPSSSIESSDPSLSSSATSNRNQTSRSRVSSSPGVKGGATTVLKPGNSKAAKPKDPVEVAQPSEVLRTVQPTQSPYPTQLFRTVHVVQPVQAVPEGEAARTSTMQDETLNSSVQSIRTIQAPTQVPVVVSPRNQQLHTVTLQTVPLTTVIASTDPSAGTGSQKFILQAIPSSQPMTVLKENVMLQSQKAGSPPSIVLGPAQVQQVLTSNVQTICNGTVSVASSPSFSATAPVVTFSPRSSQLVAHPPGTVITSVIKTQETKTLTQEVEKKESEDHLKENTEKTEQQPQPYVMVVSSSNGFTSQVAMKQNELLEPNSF
Chain of SPIB (Q01892 whole entry): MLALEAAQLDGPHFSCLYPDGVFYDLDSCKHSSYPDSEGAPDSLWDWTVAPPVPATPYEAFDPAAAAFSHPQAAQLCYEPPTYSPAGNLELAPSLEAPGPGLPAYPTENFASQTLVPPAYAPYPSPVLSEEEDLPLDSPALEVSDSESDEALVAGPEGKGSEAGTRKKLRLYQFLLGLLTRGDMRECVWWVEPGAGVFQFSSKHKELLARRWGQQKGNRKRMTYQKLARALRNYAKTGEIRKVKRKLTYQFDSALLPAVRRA

Regarding CGTCCT, the binding signal is 1.28 fold enrichment (6-mer frequency, TF over GST control) with FLI1; 1.44 fold enrichment (6-mer frequency, TF over GST control) with ELK1; 1.32 fold enrichment (6-mer frequency, TF over GST control) with GABPA; 1.41 fold enrichment (6-mer frequency, TF over GST control) with ERG; 1.3 fold enrichment (6-mer frequency, TF over GST control) with ELF1; 1.37 fold enrichment (6-mer frequency, TF over GST control) with EHF. For the same sequence, the binding signal is 1.42 fold enrichment (6-mer frequency, TF over GST control) with SPI1; 1.38 fold enrichment (6-mer frequency, TF over GST control) with SPIB; 1.47 fold enrichment (6-mer frequency, TF over GST control) with ELK3.
Consider TCTCGC, for which the binding signal with FLI1 was 1.82 fold enrichment (6-mer frequency, TF over GST control); in the assay with ELK1 it was 1.75 fold enrichment (6-mer frequency, TF over GST control); in the assay with GABPA, 1.88 fold enrichment (6-mer frequency, TF over GST control); with ERG, 1.72 fold enrichment (6-mer frequency, TF over GST control); with ELF1 it was 1.77 fold enrichment (6-mer frequency, TF over GST control); with EHF, 1.65 fold enrichment (6-mer frequency, TF over GST control). The binding signal with SPI1 was 1.69 fold enrichment (6-mer frequency, TF over GST control); in the assay with SPIB it was 1.64 fold enrichment (6-mer frequency, TF over GST control); with ELK3 it was 1.72 fold enrichment (6-mer frequency, TF over GST control).
On to TTTACG, for which the binding signal with FLI1 was 1.39 fold enrichment (6-mer frequency, TF over GST control); with ELK1, 1.28 fold enrichment (6-mer frequency, TF over GST control); with GABPA, 1.34 fold enrichment (6-mer frequency, TF over GST control); in the assay with ERG, 1.26 fold enrichment (6-mer frequency, TF over GST control); in the assay with ELF1, 1.26 fold enrichment (6-mer frequency, TF over GST control); with EHF, 1.3 fold enrichment (6-mer frequency, TF over GST control). Moreover, the binding signal was 1.33 fold enrichment (6-mer frequency, TF over GST control) in the assay with SPI1; 1.23 fold enrichment (6-mer frequency, TF over GST control) with SPIB; 1.27 fold enrichment (6-mer frequency, TF over GST control) with ELK3.
For GTTTGA, the binding signal with FLI1 is 1.29 fold enrichment (6-mer frequency, TF over GST control); with ELK1 it was 1.19 fold enrichment (6-mer frequency, TF over GST control); in the assay with GABPA, 1.36 fold enrichment (6-mer frequency, TF over GST control); with ERG, 1.12 fold enrichment (6-mer frequency, TF over GST control); with ELF1, 1.16 fold enrichment (6-mer frequency, TF over GST control); with EHF it was 1.06 fold enrichment (6-mer frequency, TF over GST control). Also, the binding signal was 1.23 fold enrichment (6-mer frequency, TF over GST control) with SPI1; 1.16 fold enrichment (6-mer frequency, TF over GST control) with SPIB; 1.12 fold enrichment (6-mer frequency, TF over GST control) with ELK3.
With CCACGA, the binding signal with FLI1 was 1.18 fold enrichment (6-mer frequency, TF over GST control); with ELK1, 1.17 fold enrichment (6-mer frequency, TF over GST control); with GABPA, 1.19 fold enrichment (6-mer frequency, TF over GST control); with ERG it was 1.12 fold enrichment (6-mer frequency, TF over GST control); with ELF1, 1.1 fold enrichment (6-mer frequency, TF over GST control); in the assay with EHF, 1.23 fold enrichment (6-mer frequency, TF over GST control). Further, the binding signal with SPI1 is 1.12 fold enrichment (6-mer frequency, TF over GST control); with SPIB, 1.06 fold enrichment (6-mer frequency, TF over GST control); with ELK3, 1.16 fold enrichment (6-mer frequency, TF over GST control).
As to GCACGC, the binding signal with FLI1 is 1.03 fold enrichment (6-mer frequency, TF over GST control); in the assay with ELK1, 1.09 fold enrichment (6-mer frequency, TF over GST control); with GABPA it was 1.14 fold enrichment (6-mer frequency, TF over GST control); with ERG, 1.03 fold enrichment (6-mer frequency, TF over GST control); in the assay with ELF1, 1.15 fold enrichment (6-mer frequency, TF over GST control); with EHF, 1.15 fold enrichment (6-mer frequency, TF over GST control). For the same sequence, the binding signal with SPI1 was 1.12 fold enrichment (6-mer frequency, TF over GST control); with SPIB, 1.19 fold enrichment (6-mer frequency, TF over GST control); with ELK3, 1.09 fold enrichment (6-mer frequency, TF over GST control).
For the sequence TGCACC, the binding signal with FLI1 was 1.12 fold enrichment (6-mer frequency, TF over GST control); with ELK1, 1.16 fold enrichment (6-mer frequency, TF over GST control); in the assay with GABPA it was 1.25 fold enrichment (6-mer frequency, TF over GST control); in the assay with ERG, 1.09 fold enrichment (6-mer frequency, TF over GST control); with ELF1, 1.2 fold enrichment (6-mer frequency, TF over GST control); in the assay with EHF, 1.25 fold enrichment (6-mer frequency, TF over GST control). Besides, the binding signal is 1.16 fold enrichment (6-mer frequency, TF over GST control) with SPI1; 1.15 fold enrichment (6-mer frequency, TF over GST control) in the assay with SPIB; 1.16 fold enrichment (6-mer frequency, TF over GST control) in the assay with ELK3.
